# Tests used:
# Experiment in all cases: thermal shift delta Tm vs DMSO control; higher = stronger stabilization (binding)
# Settings in all cases: 12.5 µM; protein concentration 2 µM
# LOC_OS01G57100-cb003 = system: LOC_OS01G57100-cb003
# In short: (§1)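 Compounds dissolved in DMSO were added to purified rice kinase domain constructs, which had been expressed in E. coli, for differential scanning fluorimetry. Each well held 19.5 μl of 2 μM kinase in 100 mM potassium phosphate pH 7.5, 150 mM NaCl, 10% glycerol and 5 × SYPRO Orange. Fluorescence was followed from 25°C to 95°C at a rate of 0.05°C/s. Shifts in Boltzmann-fitted melting temperature are triplicate means relative to DMSO-only protein.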
# LOC_OS01G60330-cb001 = system: LOC_OS01G60330-cb001
# In short: as §1
# LOC_OS01G60700-cb002 = system: LOC_OS01G60700-cb002
# In short: as §1
# LOC_OS01G63280-cb003 = system: LOC_OS01G63280-cb003
# In short: as §1
# LOC_OS01G67340-cb003 = system: LOC_OS01G67340-cb003
# In short: as §1
# LOC_OS01G70970-cb002 = system: LOC_OS01G70970-cb002
# In short: as §1
# LOC_OS02G07810-cb001 = system: LOC_OS02G07810-cb001
# In short: as §1
# LOC_OS02G08530-cb003 = system: LOC_OS02G08530-cb003
# In short: as §1
# LOC_OS02G14120-cb001 = system: LOC_OS02G14120-cb001
# In short: as §1
# LOC_OS02G17970-cb001 = system: LOC_OS02G17970-cb001
# In short: as §1
# LOC_OS02G45750-cb003 = system: LOC_OS02G45750-cb003
# In short: as §1
# LOC_OS02G54510-cb004 = system: LOC_OS02G54510-cb004
# In short: as §1
# LOC_OS03G04050-cb001 = system: LOC_OS03G04050-cb001
# In short: as §1
# LOC_OS03G12390-cb001 = system: LOC_OS03G12390-cb001
# In short: as §1
# LOC_OS03G27990-cb004 = system: LOC_OS03G27990-cb004
# In short: as §1
# LOC_OS03G50450-cb001 = system: LOC_OS03G50450-cb001
# In short: as §1
# LOC_OS03G50810-cb003 = system: LOC_OS03G50810-cb003
# In short: as §1
# LOC_OS04G35114-cb001 = system: LOC_OS04G35114-cb001
# In short: as §1
# LOC_OS04G38480-cb003 = system: T1, LOC_OS04G38480-cb003
# T1 sequence (whole entry): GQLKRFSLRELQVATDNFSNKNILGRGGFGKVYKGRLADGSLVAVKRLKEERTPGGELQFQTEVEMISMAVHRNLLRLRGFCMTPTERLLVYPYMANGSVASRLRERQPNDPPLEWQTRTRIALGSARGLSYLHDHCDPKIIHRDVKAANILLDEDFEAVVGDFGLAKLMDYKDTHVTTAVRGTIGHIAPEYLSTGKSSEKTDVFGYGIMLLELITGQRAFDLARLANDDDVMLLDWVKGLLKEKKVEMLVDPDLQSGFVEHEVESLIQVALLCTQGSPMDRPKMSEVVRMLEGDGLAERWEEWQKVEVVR
# In short: as §1
# LOC_OS04G41100-cb001 = system: T2, LOC_OS04G41100-cb001
# T2 sequence (whole entry): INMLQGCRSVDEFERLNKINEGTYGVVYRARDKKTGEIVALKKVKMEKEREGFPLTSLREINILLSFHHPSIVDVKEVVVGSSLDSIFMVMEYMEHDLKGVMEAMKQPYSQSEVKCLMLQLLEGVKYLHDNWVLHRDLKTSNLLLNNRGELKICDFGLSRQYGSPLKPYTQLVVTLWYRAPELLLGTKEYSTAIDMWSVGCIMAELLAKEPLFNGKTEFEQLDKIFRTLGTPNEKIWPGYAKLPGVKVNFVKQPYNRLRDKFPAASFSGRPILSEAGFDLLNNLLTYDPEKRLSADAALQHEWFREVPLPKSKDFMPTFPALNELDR
# In short: as §1
Structure (SMILES),thermal shift delta Tm (LOC_OS01G57100-cb003) [°C],thermal shift delta Tm (LOC_OS01G60330-cb001) [°C],thermal shift delta Tm (LOC_OS01G60700-cb002) [°C],thermal shift delta Tm (LOC_OS01G63280-cb003) [°C],thermal shift delta Tm (LOC_OS01G67340-cb003) [°C],thermal shift delta Tm (LOC_OS01G70970-cb002) [°C],thermal shift delta Tm (LOC_OS02G07810-cb001) [°C],thermal shift delta Tm (LOC_OS02G08530-cb003) [°C],thermal shift delta Tm (LOC_OS02G14120-cb001) [°C],thermal shift delta Tm (LOC_OS02G17970-cb001) [°C],thermal shift delta Tm (LOC_OS02G45750-cb003) [°C],thermal shift delta Tm (LOC_OS02G54510-cb004) [°C],thermal shift delta Tm (LOC_OS03G04050-cb001) [°C],thermal shift delta Tm (LOC_OS03G12390-cb001) [°C],thermal shift delta Tm (LOC_OS03G27990-cb004) [°C],thermal shift delta Tm (LOC_OS03G50450-cb001) [°C],thermal shift delta Tm (LOC_OS03G50810-cb003) [°C],thermal shift delta Tm (LOC_OS04G35114-cb001) [°C],thermal shift delta Tm (LOC_OS04G38480-cb003) [°C],thermal shift delta Tm (LOC_OS04G41100-cb001) [°C]
c1cn2cc(-c3ccc4cn[nH]c4c3)nc(Nc3ccc(N4CCOCC4)cc3)c2n1 [Entospletinib (GS-9973)],2.14,7.21,1.39,2,2.82,1.17,-0.11,3.77,8.09,0.54,0.66,1.02,0.92,3.99,1.72,4.22,2.13,2.13,2.56,1.01
COC1(c2sc3c(N4CCOCC4)nc(-c4cnc(N)nc4)nc3c2C)COC1,0.25,2.64,0.38,-0.37,0.5,0.89,0.33,2.22,0.63,0.32,1.67,3.13,-0.01,0.74,0.96,4.14,0.91,2.13,1.11,0.5
C=CC(=O)Nc1ccc2ncnc(Nc3cccc(Br)c3)c2c1,0.86,0.41,0.96,-0.32,-0.12,0.22,0.8,0.61,-0.18,0.66,0.51,0.24,0.68,-0.11,0.2,0.37,0.27,0.79,0.18,0.35
NC(=O)Nc1cc(-c2cccc(F)c2)sc1C(=O)N[C@H]1CCCNC1,4.78,1.93,0.65,0.86,0.78,1.89,1.56,5.46,8.74,0.89,1.81,1.91,0.72,2.87,3.23,3.98,4.12,2.52,2.65,0.96
CCCCCCCCCCCCCCCCn1cc[n+](Cc2ccccc2)c1C,-6.09,0.5,-2.72,-7.84,-1.74,-4.15,-4.78,-0.96,-1.51,-2.91,-1.15,-1.83,-4.41,-3.77,0.11,-1.25,-4.07,-2.5,-5.2,-1.35
O=C(O)c1ccc(Nc2ncc3c(n2)-c2ccc(Cl)cc2C(c2c(F)cccc2F)=NC3)cc1,0.51,0.82,0.64,-0.31,-0.46,0.46,0.3,0.39,0.88,0.07,0.27,1.01,0.54,-0.49,0.21,0.06,0.12,0.54,0.01,0.55
CCc1ccc(/C=C2/SC(=S)NC2=O)cc1,3.2,1.11,2.87,0.27,0.34,1.39,1.4,1.74,1.62,1.54,-0.48,0.83,1.24,1.18,0.83,0.26,0.48,1.2,1.19,0.36
Cn1cc(/C=C2\C(=O)Nc3cccnc32)c2ccccc21,1.08,12.1,1.27,0.58,2.54,4.16,1.32,4.2,3.15,1.08,11.3,0.63,0.83,3.11,1.64,4,3.46,6.79,3.05,0.74
CN1c2ccccc2C(=O)Nc2cnc(Nc3ccc(N4CCC(O)CC4)cc3)nc21,0.2,1.06,0.97,2.56,1.01,2.61,0.39,0.74,11.1,0.53,5.71,2.78,0.24,2.56,1.24,-0.12,2.29,3.85,3.65,0.15
Cn1cc(-c2ccc3nnc(C(F)(F)c4ccc5ncccc5c4)n3n2)cn1,1.42,1.1,1.32,0.31,-0.37,0.13,0.91,1.21,2.28,0.51,0.26,-0.14,0.41,0.23,-0.02,0.07,0.22,0.35,0.98,0.6
CCOc1cn(-c2ccc(F)cc2C)nc1C(=O)Nc1ccc(Oc2ccnc3cc(OC)c(OC)cc23)c(F)c1,0.32,1.07,0.34,0.6,0.43,0.98,0.56,1.15,2.96,0.55,1.39,0.07,0.15,0.26,0.2,0.09,1.07,1.9,2.19,0.88

# Reference: the supplement of paper PMC9694430
